# According to PubChem BioAssay AID463173 (ICCB-Longwood Screening Facility, Harvard Medical School, 2010):
# In all, about 52,000 compounds went through this assay and about 4,300 (8.3%) were called active. Cut-off read from the data, not from the text of the source: active = survival mostly below about 52% (no sharp cut-off); inactive = mostly above about 56%. Shown is part of a subset that was picked to be rich in actives.
# Tested on: DeltatarO mutant
# Experiment: growth inhibition of S. aureus wild type versus tarO mutant, primary screen, teichoic acid synthesis inhibitors, RN4220, OD600 (AID 463173)
# Conditions: OD600, 18 h, stronger effect = lower value, screened at 18.75 µg/mL (by protocol)
row,SMILES,survival
1,Cc1ccc(NC(=O)C2=CC(c3cccs3)=NS(=O)(=O)N2C)cc1,83% (inactive)
2,CCN(CC)c1ccc(NC(=O)CN2C(=O)c3cccnc3Oc3ccccc32)c(C)c1,116% (inactive)
3,CCOC(=O)c1ccc(NC(=O)CN2C(=O)C(C)(C)c3ccccc32)cc1,115% (inactive)
4,Cc1oc(-c2cccc(Cl)c2)nc1CSCC(=O)NCc1ccccc1Cl,0% (active)
5,COc1ccc(N2CC(NC(=O)Cc3cccs3)CC2=O)cc1OC (stereo unspecified),94% (inactive)
6,O=C1COc2ccccc2N1Cc1ccc(OC(F)(F)F)cc1,86% (inactive)
7,CCCCOC(=O)c1ccc(NC(=O)CSc2nc3c(c(=O)[nH]2)CCC3)cc1,55% (inactive)
8,CCOc1ccccc1-c1nc(C(N)=O)c2c(n1)n(-c1ccc3c(c1)OCO3)c(=O)n2C,79% (inactive)
9,COc1ccc(-c2cc(C(F)(F)F)nc(SCC(=O)NCc3ccc(F)cc3)n2)cc1,74% (inactive)
10,COc1ccc(OCCSc2nc3ccccc3n2CC(=O)N2CCOCC2)cc1,51% (inactive)
11,CCOc1ccc(NC(=O)NCCN2CCN(c3cc(Cl)ccc3C)CC2)cc1,54% (inactive)
12,CNC(=O)C1CCC(Cn2c(=O)c3sccc3n(CC(=O)NCc3ccccc3)c2=O)CC1 (stereo unspecified),32% (active)
13,CCN1CCc2c(sc(NC(=O)CSc3ccccc3)c2-c2nc3ccccc3s2)C1,-5% (active)
14,COc1ccc(CCNC(=O)C(=O)NCC(c2ccco2)S(=O)(=O)c2ccc(C)cc2)cc1 (stereo unspecified),134% (inactive)
15,CSc1ccc(CCNC(=O)CCn2c(=O)c3cccn3c3ccc(F)cc32)cc1,48% (inactive)
16,COc1ccc(Cl)c2sc(NC(=O)c3ccc(S(=O)(=O)N4CCOCC4)cc3)nc12,69% (inactive)
17,Cc1ccc(NS(=O)(=O)c2ccc(NC(=O)N3CCCC3)cc2)cc1C,75% (inactive)
18,Cc1ccc(C)c(NC(=O)Cn2cc(S(=O)(=O)c3ccc(F)cc3)c(=O)c3cc(F)ccc32)c1,87% (inactive)
19,CCOc1ccccc1CNC(=O)CCn1cccn1,67% (inactive)

row,SMILES,survival
1,COc1ccc(-c2csc(-c3c(N)c(C(=O)c4ccccc4)n4ccccc34)n2)cc1,77% (inactive)
2,Clc1nc(Cl)nc(OCCCOc2nc(Cl)nc(Cl)n2)n1,94% (inactive)
3,CCCc1cc(=O)oc2cc(C)c3c(-c4cccc(OC)c4)coc3c12,67% (inactive)
4,COc1ccccc1CN(Cc1ccco1)c1cnc(S(C)(=O)=O)nc1C(=O)Nc1ccccc1Cl,46% (active)
5,CCC(Sc1nc2cc(OC)c(OC)cc2c(=O)n1Cc1ccc(Cl)cc1)C(=O)NCCOC (stereo unspecified),91% (inactive)
6,CCCCOc1ccc(C(=O)NCCc2csc(-c3cccc(F)c3)n2)cc1,96% (inactive)
7,Cc1cccc(C)c1NC(=O)Cn1c(=O)n(CCC(=O)NCc2ccc3c(c2)OCO3)c(=O)c2sccc21,90% (inactive)
8,Cc1cc(C)cc(OCC(=O)N(Cc2ccc(C)o2)C2CCS(=O)(=O)C2)c1 (stereo unspecified),89% (inactive)
9,Cc1ccc(NC(=O)c2cc(-c3ccc(Br)s3)nc3ccccc23)cc1F,59% (inactive)
10,Cc1cc(NC(=O)CN2CCC(O)CC2)nc2c1c(=O)oc1ccccc12,83% (inactive)
11,CCCn1c(SCc2nc(-c3ccccc3C)no2)nnc1-c1ccc(Cl)cc1,47% (inactive)
12,O=C(O)CCc1ccc(-c2ccccc2)n1-c1ccc(C(=O)O)cc1,131% (inactive)
13,CCOc1ccc(OC(=O)c2c(-c3ccccc3Cl)noc2C)cc1,72% (inactive)
14,CCOc1ccc(NC(=O)CN(c2ccccc2OCC)S(=O)(=O)c2ccccc2)cc1,48% (inactive)
15,O=C(N/N=C/c1ccc(OC(=O)c2ccco2)cc1)c1ccccn1,92% (inactive)
16,COc1ccc(OC)c(NC(=O)CCn2cccn2)c1,47% (active)
17,CCOc1cccc(-c2nc3ccccc3c(=O)o2)c1,35% (active)
18,O=C(Nc1cc(C(F)(F)F)ccc1Cl)c1noc2c1CCCCC2,82% (inactive)
19,CC(NC(=O)C(=O)Nc1c2c(nn1-c1ccccc1)CSC2)c1ccccc1 (stereo unspecified),61% (inactive)

row,SMILES,survival
1,O=c1n(Cc2cccc(F)c2)c2ccccc2c2nc(-c3ccccc3)nn12,33% (active)
2,Cc1cccn2c(=O)c(C(=O)NCc3ccc(F)cc3)c(O)nc12,119% (inactive)
3,Cc1cc(NC(=O)CCc2nc3cccnc3n2-c2ccccc2)ccc1Br,31% (active)
4,CCOC(=O)c1cccc2c1N[C@@H](c1ccc(F)cc1)[C@H]1CC=C[C@@H]21,4% (active)
5,CCOc1ccc(CCNS(=O)(=O)c2c(C)nc3sc(C)cn3c2=O)cc1OCC,58% (inactive)
6,CC1=C(C(=O)Nc2ccc(C)cc2C)C(c2ccc[nH]2)n2ncnc2N1 (stereo unspecified),89% (inactive)
7,CCCSCCCNC(=O)C1CCN(c2nc3ccccc3nc2C(F)(F)F)CC1,0% (active)
8,Cc1cc2c(cc1NS(=O)(=O)c1ccc(Br)cc1)n(C)c(=O)c(=O)n2C,109% (inactive)
9,CCc1ccc(-n2nc(C)c3c(C(=O)N4CCN(c5ccccc5)CC4)cc(C)nc32)cc1,94% (inactive)
10,CCOc1cc(CNC(=O)c2cc(-c3ccccc3)n[nH]2)cc(OCC)c1OCC,98% (inactive)
11,COc1ccc(S(=O)(=O)N(C)CC(=O)NCc2ccc3c(c2)OCO3)cc1,89% (inactive)
12,COc1ccccc1OCCn1c(NC(=O)c2ccc(Cl)cc2)nc2ccccc21,45% (active)
13,Cc1ccc2c(=O)cc(C(=O)N(Cc3ccc(N(C)C)cc3)C3CCS(=O)(=O)C3)oc2c1 (stereo unspecified),115% (inactive)
14,Cc1ccc2nc(-c3ccc(C)c(NC(=O)CSc4ccc(Cl)cc4)c3)oc2c1,85% (inactive)
15,Cc1cc(C)c(C#N)c(N2CCN(c3cccc(C)c3C)CC2)n1,106% (inactive)
16,CCc1ccccc1N1CC(c2nc3ccccc3n2Cc2cccc(C)c2)CC1=O (stereo unspecified),66% (inactive)
17,CCc1ccc(OC(C)C(=O)N2CCC(c3nc4ccccc4s3)CC2)cc1 (stereo unspecified),28% (active)
18,COc1ccc(-c2nc(Cn3c(SCc4ccccc4F)nc4cccnc43)c(C)o2)cc1,69% (inactive)
